Test results taken from PubChem BioAssay (NCI).
About 83,000 compounds went through this panel and 20% of them were active in at least one assay; those are over-represented in the sample as a whole.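 Percent growth is the endpoint: 0 to 100 indicates growth inhibition (40 means 60% inhibition), 0 means no net growth, and negative values indicate cell death.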 Values without a mark were called inactive. Calls of active or inactive are those of the source. Rule for the calls: active = growth percent below 10; inactive = the rest.

Assays:
Assay in all cases: NCI-60 one-dose screen, 48 h (100 = growth as untreated, 0 = no growth, -100 = all killed)
Conditions in all cases: 10 µM unless noted
SK-MEL-2 melanoma = test system: SK-MEL-2 melanoma
EKVX NSCLC = test system: EKVX NSCLC
SN12C renal = test system: SN12C renal
UO-31 renal = test system: UO-31 renal
TK-10 renal = test system: TK-10 renal
ACHN renal = test system: ACHN renal
A498 renal = test system: A498 renal
CCRF-CEM leukemia = test system: CCRF-CEM leukemia
MOLT-4 leukemia = test system: MOLT-4 leukemia
SR leukemia = test system: SR leukemia
RPMI-8226 leukemia = test system: RPMI-8226 leukemia
OVCAR-8 ovarian = test system: OVCAR-8 ovarian
OVCAR-5 ovarian = test system: OVCAR-5 ovarian
OVCAR-4 ovarian = test system: OVCAR-4 ovarian
SK-OV-3 ovarian = test system: SK-OV-3 ovarian
IGROV1 ovarian = test system: IGROV1 ovarian
OVCAR-3 ovarian = test system: OVCAR-3 ovarian
HS 578T breast = test system: HS 578T breast
NCI/ADR-RES ovarian = test system: NCI/ADR-RES ovarian
CAKI-1 renal = test system: CAKI-1 renal

| Compound | growth (SK-MEL-2 melanoma) | growth (EKVX NSCLC) | growth (SN12C renal) | growth (UO-31 renal) | growth (TK-10 renal) | growth (ACHN renal) | growth (A498 renal) | growth (CCRF-CEM leukemia) | growth (MOLT-4 leukemia) | growth (SR leukemia) | growth (RPMI-8226 leukemia) | growth (OVCAR-8 ovarian) | growth (OVCAR-5 ovarian) | growth (OVCAR-4 ovarian) | growth (SK-OV-3 ovarian) | growth (IGROV1 ovarian) | growth (OVCAR-3 ovarian) | growth (HS 578T breast) | growth (NCI/ADR-RES ovarian) | growth (CAKI-1 renal) |
| --- | --- | --- | --- | --- | --- | --- | --- | --- | --- | --- | --- | --- | --- | --- | --- | --- | --- | --- | --- | --- |
| Nc1ccccc1NC(=O)c1ccc(CN2CCC/C(=C\c3cccc(Cl)c3)C2=O)cc1 | 11.1% | 20.4% | 5.8% (active) | 22.6% | 4.89% (active) | 5.98% (active) | -11% (active) | 4.02% (active) | 1.63% (active) | 10.4% | -18.7% (active) | 10.2% | 36.7% | 33.7% | 13.1% | 17.8% | 5.7% (active) | 43.1% | 5% (active) | – |
| COc1cc(C2NC(c3cc(OC)c(OC)c(OC)c3)C(C#N)(C#N)C2(C#N)C#N)cc(OC)c1OC (centres undefined) | 101% | 97.6% | 100% | 83.8% | 103% | 97.7% | 107% | 136% | 96.8% | 118% | 102% | 106% | – | 100% | 102% | 106% | 110% | 89.2% | 97.8% | – |
| COc1ccc(-n2cc(-c3cc(OC)c(OC)c(OC)c3)n(C(C)=O)c2=O)cc1 | 93.2% | 88% | 93.4% | 77.2% | 105% | 97.7% | – | – | 103% | – | 123% | 91.8% | 78.3% | 79.9% | 94.6% | 107% | 108% | 92.3% | 100% | 53.7% |
| CC(C)Sc1nc(NN)c(C#N)c(-c2ccccc2)n1 | 109% | 94.1% | 98.8% | 75.9% | 107% | – | 92.8% | 94.3% | 97.4% | 109% | – | 96.6% | 92.8% | 94.5% | 108% | 86.3% | 100% | 93.6% | 99.8% | 93.6% |
| Cc1cc(C(=O)Nc2ncnc3nc[nH]c23)no1 | 131% | 103% | 93.8% | 80.5% | 118% | 99.8% | 110% | 86.4% | 91.7% | – | – | 102% | 116% | 114% | 97.2% | 89.6% | 108% | 95.5% | 106% | – |
| CCOc1cc(CNc2ccc(N3CCOCC3)c(C(=O)O)c2)ccc1OC | 98.7% | 96.9% | 94.2% | 98.1% | 94.7% | – | – | 106% | 104% | 94.2% | 100% | 95.2% | 102% | 102% | 120% | 103% | 105% | 95.6% | 102% | 102% |
| COc1cc(Nc2cc(O)c3c(=O)cc(-c4ccccc4)oc3c2)cc(OC)c1 | 13.2% | 38.2% | 44.3% | 40.3% | 44% | – | -4.73% (active) | 10.8% | 24.6% | 17.3% | 17.1% | 26.1% | 45.5% | 59.3% | 35.9% | 42.1% | 0.368% (active) | 12.4% | 22.2% | 47.2% |
| Nc1c(C(=O)Nc2ccc(Cl)cc2)cc(-c2nc3ccccc3s2)c(=O)n1NS(=O)(=O)c1ccc(Cl)cc1 | 102% | 85.8% | 95% | 85.9% | 147% | – | – | 97.6% | 91.5% | 95.2% | 92.6% | 100% | 101% | 94.4% | 101% | 97.4% | 105% | 98.4% | 105% | 86.4% |
| [2H]C1([2H])NC([2H])([2H])C([2H])([2H])N(c2ccc(Nc3ncc4cc(C(=O)N(C)C)n(C5CCCC5)c4n3)nc2)C1([2H])[2H] | 94.3% | 65.2% | 74.9% | 61.2% | 43% | 57.4% | 66.5% | – | 8.74% (active) | 39.8% | 34.8% | 85.2% | 39.8% | 92.7% | 58.3% | 73.4% | 107% | 71.2% | 104% | – |
| O=C(Nc1nc2ccc(C(=O)N3CCN(c4ccc(Cl)c(Cl)c4)CC3)cc2s1)c1ccc(NCCc2ccccc2)c([N+](=O)[O-])c1 | 104% | 95.3% | 93.3% | 60.7% | 113% | – | 79.4% | 93.6% | 95.7% | 98.4% | – | 97.3% | 91.3% | 87.3% | 107% | 82% | 111% | 93.5% | 101% | 87% |
| COc1ccc(-c2nc(N/N=C/c3ccco3)nc(N3CCOCC3)c2C#N)cc1 | 91.4% | 82.3% | 80.2% | 28.7% | 89.8% | – | 6.67% (active) | 74.2% | 62.2% | 60.2% | 64% | 88.6% | 89.6% | 78% | 64.6% | 37.3% | 70.2% | 80.6% | 86.4% | 59% |
| COc1ccccc1OCC(=O)N1CCCCCC1 | 114% | 89.6% | 103% | 92% | 96.1% | – | – | 101% | 86.9% | 95.1% | 101% | 97.2% | 94.8% | – | 109% | 104% | 116% | 107% | 103% | 84.1% |
| COc1ccc(-c2ncc(-c3ccccc3)[nH]2)cc1OC | 118% | 106% | 100% | 109% | 256% | – | 89.2% | 18% | -81.9% (active) | 11% | 89.5% | 113% | 113% | 116% | 125% | 119% | 103% | 102% | 121% | 108% |
| COc1ccc(-c2nc(SC(C)C)nc(NNC(N)=O)c2C#N)cc1 | 92.9% | 99.2% | 83.9% | 68.2% | 97.1% | – | 90.2% | 88.3% | 78.6% | 25.8% | 93.9% | 96.9% | – | 94.6% | 83.8% | 72.4% | 81% | 78.9% | 70.7% | 72.2% |
| CC1(c2ccccc2)NC(=O)N(CC(=O)Nc2cccc(I)c2)C1=O (centres undefined) | 77.5% | 106% | 96.9% | 69.8% | 96.1% | – | 70.5% | 88.5% | 85.3% | 71.1% | 74.1% | 91.9% | 89.7% | 90.3% | 87.5% | – | 90.2% | 44.9% | 92.7% | 72.9% |
| Cc1ccc(C2CC(c3cccc(Nc4ccncc4)c3)=NN2c2cc(Cl)cc(Cl)c2)cc1 (centres undefined) | 96.4% | 77.3% | 52.4% | 51.8% | 72.7% | – | 77.6% | 7.28% (active) | 1.74% (active) | 1.17% (active) | 16.1% | -36.5% (active) | 71.1% | 15% | 83.4% | 15.3% | 61.7% | 62.6% | 52.1% | -38.8% (active) |
| CC1(C)CN(c2cnc(C(=O)Nc3cc(F)cc4cccnc34)cn2)CCN1 | 99.8% | 73% | 72.1% | 40.9% | 79.3% | – | 74.3% | 44.5% | 38.5% | 7.28% (active) | 75.6% | 96.5% | 86.1% | 15% | 79.5% | 36.2% | 10.6% | 71.6% | 90.9% | 62.4% |
